Compound activity from PubChem.
PAFAH2 FP inh: inhibitors of human PAFAH2; 340,000 tested, 0.99% active; Q99487; recombinant PAFAH2, FP-rhodamine activity probe, fluorescence polarization; inhibition, % at 3.39 µM;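 active means inhibition above the mean over all tested compounds plus 3 SD, cut at about 30% in these data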;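 further: inhibitors block probe labeling of enzyme so polarization drops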
PAFAH1B2 FP inh: PAFAH1B2 (human) inhibition; P68402; recombinant PAFAH1B2, FP-rhodamine activity probe, fluorescence polarization; inhibition, % at 3.39 µM; 340,000 tested, 1.2% active;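 active means inhibition above the mean of all tested compounds plus 3 SD, cut at about 24% in these data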
Target sequence (P68402 whole entry, looked up): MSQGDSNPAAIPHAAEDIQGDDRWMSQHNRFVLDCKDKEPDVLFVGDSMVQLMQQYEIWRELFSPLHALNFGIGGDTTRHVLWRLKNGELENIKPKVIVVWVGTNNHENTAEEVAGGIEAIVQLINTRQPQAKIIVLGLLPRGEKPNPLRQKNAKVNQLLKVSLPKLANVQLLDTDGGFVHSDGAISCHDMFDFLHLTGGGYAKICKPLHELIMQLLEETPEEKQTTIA
pPAFAH FP inh: inhibitors of human plasma PAF acetylhydrolase (pPAFAH) | Q13093 | recombinant pPAFAH, FP-rhodamine probe fluorescence polarization | inhibition, % at 3.39 µM | 330,000 tested, 1.5% active;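 active means inhibition above the mean inhibition across the screen plus 3 SD, cut at about 25% in these data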;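 further: inhibitors block binding of the rhodamine activity-based probe so polarization drops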
PKA-R2B activ: activators of human PKA-R2B complex; PKA-R2B holoenzyme dissociation, Cy5-IP20 fluorescence polarization; R2B truncated from residue 108, S112A mutant; 0% DMSO only, 100% 113 µM cGMP; 340,000 tested, 0.079% active; AID 504700; P22694+P31323; activation, % at 11.4 µM;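 active means activation above a cutoff set at the mean over all compounds plus 3 SD, cut at about 18% in these data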;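 further: higher means more holoenzyme dissociation and a rise in polarization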
PKA-R1A act: PKA-R1A complex activation; P00514+P68181; PKA-R1A dissociation, Cy5-IP20 fluorescence polarization; scaled: DMSO 0%, 113 µM cGMP 100%; activation, % at 11.4 µM; 340,000 tested, 0.083% active;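 active means percent activation above the mean of all tested compounds plus 3 SD, cut at about 19% in these data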;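 further: higher means more PKAc released from R1A so a rise in polarization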
PAFAH1B3 inh: PAFAH1B3 (human) inhibition; Q15102; recombinant PAFAH1B3, FP-rhodamine probe, fluorescence polarization; inhibition, % at 3.39 µM; 340,000 tested, 0.28% active; AID 492972;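 active means inhibition above the screen-wide average of all tested compounds plus 3 SD, cut at about 25% in these data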
Target sequence (Q15102 whole entry, looked up): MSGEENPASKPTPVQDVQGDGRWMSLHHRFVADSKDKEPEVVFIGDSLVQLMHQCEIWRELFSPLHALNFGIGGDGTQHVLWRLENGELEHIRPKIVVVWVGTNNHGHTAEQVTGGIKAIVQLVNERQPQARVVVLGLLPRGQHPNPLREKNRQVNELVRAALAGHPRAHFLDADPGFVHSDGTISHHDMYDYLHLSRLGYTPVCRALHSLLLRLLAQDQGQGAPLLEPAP
PAFAH2 confirm: confirmation of human PAFAH2 inhibitors | shares compounds with PAFAH2 FP inh | recombinant PAFAH2, FP-rhodamine activity probe, fluorescence polarization | inhibition, % at 3.39 µM | 2,300 tested, 65% active;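 active means mean inhibition over three repeats above a set limit taken from the earlier primary screen, cut at about 30% in these data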;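 further: inhibitor blocks binding of rhodamine activity probe so polarization falls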
Each line names hits and unclear results; the compound was inactive in the other large screens (follow-up assays come after a bar, where shown). Sampled rows, rich in hits. Any-hit rate of the full collection: about 2.6%.

CC1(C)COC(c2cc3c(cc2Br)OCO3)OC1	none (no result: pPAFAH FP inh)
Cc1cc(C(=O)OCC(=O)NC2CCCCC2C)c2ccccc2n1 (configuration not stated)	none
O=C(Cn1cc(S(=O)(=O)Cc2cccc(F)c2)c2ccccc21)N1CCOCC1	none
CC(NC(=O)COC(=O)c1cccc(S(=O)(=O)N2CCCC2)c1)c1ccccc1 (configuration not stated)	PAFAH2 FP inh 53 | PAFAH2 confirm 40
COc1ccc(-c2cc(C(=O)Nc3cc(C)on3)no2)cc1OC	PAFAH2 FP inh 62 | PAFAH2 confirm inactive
Cc1cc(F)ccc1NC(=O)c1ccc(NS(=O)(=O)c2cccs2)cc1	none (no result: PAFAH2 FP inh, PAFAH1B2 FP inh, pPAFAH FP inh, PAFAH1B3 inh)
Cc1nn(Cc2ccccc2)c(Cl)c1C(=O)OCc1nnc(-c2ccccc2)o1	PAFAH2 FP inh 32 | PAFAH2 confirm inactive
COc1c(/C=N/Nc2ccc(C(=O)O)cc2)c(CCN(C)C(C)=O)cc2c1OCO2	none
O=C(COC(=O)c1ccc2c(c1)OCCO2)NC1CCCCC1	PAFAH2 FP inh 87.1 | PAFAH2 confirm 76.6
O=C(OCc1nnc(-c2ccccc2)o1)c1ccco1	PAFAH2 FP inh 45 | PAFAH2 confirm 42
COc1cccc(CN(C)C(=O)CCN=C2NS(=O)(=O)c3ccccc32)c1OC	none
CN(C)S(=O)(=O)c1cc(NC(=O)COC(=O)C2COc3ccccc3O2)ccc1Cl (configuration not stated)	none
O=C(NCc1cc([N+](=O)[O-])ccc1O)c1cccnc1Sc1ccccc1Cl	PAFAH2 FP inh 39 | PAFAH2 confirm 32
CCOc1ccc(C(=O)OCC(=O)Nc2cccnc2Cl)cc1OCC	PAFAH2 FP inh 74 | PAFAH2 confirm 58
CCCCCCCCC(=O)c1c(OC)oc(C=O)cc1=O	none (no result: PAFAH2 FP inh, PAFAH1B2 FP inh, pPAFAH FP inh, PAFAH1B3 inh)
Cc1ccc(NC(=O)COC(=O)C2CC2)cc1Cl	PAFAH2 FP inh 79 | PAFAH2 confirm 69
O=C(COC(=O)CC(NC(=O)c1ccccc1Cl)c1ccccc1)Nc1cccc(F)c1 (configuration not stated)	PAFAH2 FP inh 82 | PAFAH2 confirm 76
NC(=O)COC(=O)c1ccccc1SCC(=O)NC1CCCCCCC1	PAFAH2 FP inh 39 | PAFAH2 confirm 37
CC(C)Nc1ncnc2[nH]ncc12	none (no result: pPAFAH FP inh)
CCOc1ccc(C(=O)OCc2nnc(-c3cccs3)o2)cc1OC	PAFAH2 FP inh 85 | PAFAH2 confirm 79
CCOC(=O)[C@@H]1[C@H]2COc3cc(OC)ccc3[C@@H]2N2C(=O)N(c3cccc(F)c3)C(=O)[C@@]12C	none
O=C(COC(=O)c1ccccc1Br)NCc1cccs1	none
C/C=C/C(=O)OCC(=O)Nc1cc(-c2cc(C)c(C)cc2C)nn1-c1ccccc1	PAFAH2 FP inh 41 | PAFAH2 confirm 30
O=C(CCCN1C(=O)NC2(CCCC2)C1=O)Nc1ccc(F)cc1	none
CCc1cc(=O)oc2c3c(cc(OCC(=O)NCCC(=O)O)c12)OC(C)(C)CC3	PAFAH2 FP inh 38 | PAFAH2 confirm inactive
O=C(COC(=O)c1cc[n+]([O-])cc1)Nc1ccccc1Cl	none
CCN(CC(=O)Nc1ccc(NC(C)=O)cc1)C(=O)CSc1ncnc2sc(C)c(C)c12	none
Cc1ccc(/C=C/C(=O)OCC(=O)NC(C)C)o1	PAFAH2 FP inh 34.8 | PAFAH2 confirm inactive
Cn1ccc(C(=O)OCC(=O)Nc2ccccc2Cl)n1	PAFAH2 FP inh 38.5 (no result: pPAFAH FP inh) | PAFAH2 confirm inactive
Cc1ccc(Nc2ncnc(Cl)c2N)cc1	none (no result: pPAFAH FP inh)
CC1CCCCC1NC(=O)COC(=O)c1ccc2c(c1Cl)C(=O)c1ccccc1C2=O (configuration not stated)	PAFAH2 FP inh 54 | PAFAH2 confirm 55
